Measured values published in PubChem BioAssay (NCATS).
Values without a mark were called inactive. Results filed as inconclusive are left out. Activity calls are given as the source filed them. Unless noted, the call rests on the fitted dose curve; in most records, active means well fitted curve in the direction sought with a large enough effect; inconclusive means small, poorly fitted or top-dose-only effect, or another doubt; inactive means no such curve, though single readings can be large; an effect the other way counts as inactive or inconclusive.

Assays:
[1] = target: Lysosomal acid glucosylceramidase (Homo sapiens) (UniProt P04062); experiment: Glucocerebrosidase-p2 (AID 348; in the data active means potency below about 10 µM; further: potency means the concentration at half of the fitted maximal effect); conditions: purified GBA, blue fluorogenic substrate, 40 min
In short: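 Normal human glucocerebrosidase (0.2 nM) with blue fluorogenic substrate (80 uM final) in citrate/phosphate pH 5.9 with 10mM sodium taurocholate, 0.01% tween-20; 40 min RT, NaOH/glycine stop; fluorescence Ex 365/Em 440; AC50 from a titration from 0.6 nM upwards.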

[2] = AP1 Signaling Pathway (AID 357; active means well fitted curve in either direction with a large enough effect, not every such curve was filed as active;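 further: ME-180 reporter cells stimulated with EGF at its EC50 level; on the % scale 0 is the no-effect control and ±100 the full control effect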); conditions: ME-180 AP-1-bla reporter, EGF-induced, beta-lactamase ratio, 5 h; at 7.69 µM (top of the series) unless noted
In short: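 A ratiometric CCF4 readout (405 nm excitation; 460 and 530 nm emission) quantified AP-1-driven beta-lactamase in ME-180 cells after 5 h with compound and EC50 EGF; AC50 values were derived for activators and inhibitors.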

[3] = target: Cytochrome P450 1A2 (Homo sapiens) (UniProt P05177); experiment: p450-cyp1a2 (AID 410; calls by dose curve; further: potency means the concentration at half of the fitted maximal effect); conditions: recombinant CYP1A2, luciferin-ME demethylation, luminescence; series mostly up to 57 µM
In short: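 20nM CYP1A2, 100uM Luciferin-ME (=Km), 100mM KPO4; cpd 10 min RT; +NADPH regen, 60 min RT; stop/detect 20 min; luminescence. Normalized to furafylline 57 uM = full inhibition.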

[4] = NFAT Signaling Pathway (AID 444; active means well fitted curve in either direction with a large enough effect, not every such curve was filed as active;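 further: carbachol stimulus at about its EC50 of 1 µM final; on the % scale 0 is the no-effect control and ±100 the full control effect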); conditions: Jurkat NFAT-bla M1, carbachol, beta-lactamase ratio, 5 h; at 7.69 µM (top of the series) unless noted
In short: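 Jurkat cells with NFAT-driven β-lactamase reporter and co-expressed M1 receptor, stimulated with carbachol (final 1 uM, ~EC50), compound titration, 5 h at 37 °C. CCF4 loaded 1 h at RT; 460/530 nm ratio gave %activity and AC50.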

[5] = Stat Signaling Pathway (AID 446; active means well fitted curve in either direction with a large enough effect, not every such curve was filed as active;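 further: ME-180 cervical cancer cells given 40 pM IL-6 alongside compound; SIE-controlled beta-lactamase reporter measured as 460/530 nm FRET emission ratio; on the % scale 0 is the no-effect control and ±100 the full control effect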); conditions: ME-180 (cervical carcinoma) SIE beta-lactamase reporter, IL-6 stimulated, 5 h; at 7.69 µM (top of the series) unless noted
In short: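 Compound effects on IL-6-induced STAT reporter activity were measured in ME-180 cells. After overnight culture, cells were co-treated with 40 pM IL-6 for 5 hrs before beta-lactamase substrate loading at room temperature.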

[6] = target: Glucocorticoid receptor (Homo sapiens) (UniProt P04150); experiment: GR-GFP Redistribution (AID 450;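 active means compounds whose dose series gives a full or clear partial fitted curve of increased nuclear translocation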; further: potency means the concentration at half of the fitted maximal effect); conditions: U2OS GR-GFP nuclear translocation, laser cytometry, 2 h
[7] = target: Glucocorticoid receptor (Homo sapiens) (UniProt P04150); experiment: GR-EFC Redistribution (AID 451; calls by dose curve; further: potency means the concentration at half of the fitted maximal effect); conditions: CHO-K1 GR-EFC translocation, beta-gal luminescence, 2 h
In short: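 CHO-K1 cells expressing nuclear EA and GR-ED fragments of b-gal; compounds titrated up to 46 uM final, 2 h at 37 C. GR nuclear translocation read as complemented b-gal luminescence after 1 h RT detection.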

[8] = target: Mitogen-activated protein kinase 10 (Mus musculus) (UniProt Q61831); experiment: JNK3 AlphaScreen Assay (AID 530; active means well fitted curve in either direction with a large enough effect, not every such curve was filed as active;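 further: kinase came from lysate of stimulated human HepG2 cells; signal reports phosphorylation of biotinylated GST-cJun 1-79 at Ser73 with 10 µM ATP; on the % scale 0 is the no-effect control and ±100 the full control effect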); conditions: JNK3 lysate, c-Jun phosphorylation; series mostly up to 57.1 µM
In short: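 HepG2 lysate (IL-1b/TNFa pre-activated) + biotin-GST-cJun 1-79 + anti-pSer73 cJun; cpd titration, 15 min RT; ATP 10 uM start; Tris pH 7.6, MgCl2, DTT, vanadate; beads in EDTA buffer; AlphaScreen.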

[9] = target: 3',5'-cyclic-AMP phosphodiesterase 4B (Homo sapiens) (UniProt Q07343); experiment: qHTS Assay for Inhibitors of PDE-IV (AID 607; active means well fitted activation curve with a large enough effect in the main read-out, with a control signal flat, not every such curve was filed as active; further: % of control where 0% means no effect); conditions: HEK293 ACTOne CNG channel cells, membrane potential fluorescence; series mostly up to 22.9 µM
In short: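 ACTOne HEK293 cells carry a modified cAMP-gated CNG channel and express endogenous PDE4; plated 1000 cells/well, compounds up to 22.9 uM final. Membrane-potential dye fluorescence (ex 535/em 590) was read; parental cells received 10 uM forskolin + 100 uM RO 20-1724.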

[10] = target: Cytochrome P450 3A4 (Homo sapiens) (UniProt P08684); experiment: qHTS Assay for Inhibitors and Substrates of Cytochrome P450 3A4 (AID 884); conditions: recombinant CYP3A4, Luciferin-PPXE luminescence; series mostly up to 57.1 µM; further: potency means the concentration at half of the fitted maximal effect; nearly all actives have a fitted effect of over 50% in size
In short: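 Luminescent readout of luciferin produced by CYP3A4 (20 nM) dealkylation of Luciferin-PPXE, 25 uM (its KM). NADPH-driven reaction ran 60 min at RT after 10 min compound preincubation; data scaled to 57 uM ketoconazole as 100% inhibition.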

[11] = target: Cytochrome P450 3A4 (Homo sapiens) (UniProt P08684); experiment: qHTS Assay for Activators of Cytochrome P450 3A4 (AID 885); conditions: recombinant CYP3A4, Luciferin-PPXE luminescence, 60 min; series mostly up to 57.1 µM; further: nearly all actives have a fitted effect of over 65% in size
In short: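 CYP3A4 activity: Luciferin-PPXE O-dealkylation, 25uM substrate, 200mM KPO4, RT throughout. Read-out is luciferase luminescence; higher values reflect activation.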

[12] = target: Cytochrome P450 2C19 (Homo sapiens) (UniProt P33261); experiment: qHTS Assay for Inhibitors and Substrates of Cytochrome P450 2C19 (AID 899); conditions: recombinant CYP2C19, luciferin-H EGE luminescence; series mostly up to 57.1 µM; further: potency means the concentration at half of the fitted maximal effect; nearly all actives have a fitted effect of over 60% in size
In short: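 Luminescent read-out of luciferin formed from Luciferin-H EGE (10uM, equal to KM). Enzyme 5nM in 50mM KPO4; compound added, 10 min at 37C, then NADPH regenerating system for 60 min at 37C. Full inhibition defined by 57uM ketoconazole.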

[13] = target: Dual specificity protein kinase CLK4 (Homo sapiens) (UniProt Q9HAZ1); experiment: qHTS Assay for Inhibitors of CDC-like Kinase 4 (Kinase-Glo Assay) (AID 1770); conditions: recombinant Clk4, Kinase-Glo ATP depletion luminescence; series mostly up to 66.7 µM; further: on the % scale 0 is the no-effect control and ±100 the full control effect; nearly all actives have a fitted effect of over 65% in size
In short: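 Readout: Kinase-Glo luminescence from ATP left after a 4.5 h room-temperature reaction of 25 nM Clk4 with 100 uM RS peptide and 1 uM ATP (final). Buffer: 25 mM Tris pH 7.5, 10 mM MgCl2.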

[14] = target: Dual specificity protein kinase CLK4 (Homo sapiens) (UniProt Q9HAZ1); experiment: qHTS Assay for Inhibitors of CDC-like Kinase 4 (ADP-Glo Assay) (AID 1771); conditions: recombinant CLK4, ADP-Glo luminescence; series mostly up to 80 µM; further: on the % scale 0 is the no-effect control and ±100 the full control effect; nearly all actives have a fitted effect of over 70% in size
In short: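 25 nM Clk4, 100 uM RS peptide, 1 uM ATP (final); 2 mM MgCl2, 0.5 mM EGTA, 2.5 mM DTT, 0.01% Triton X-100; 1 hr RT. ADP-Glo readout: ATP depletion 45 min, conversion/luciferase 30 min, luminescence.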

[15] = target: Dual specificity protein kinase CLK4 (Homo sapiens) (UniProt Q9HAZ1); experiment: qHTS Assay for Inhibitors of CDC-like Kinase 4 (ADP-FP Assay) (AID 1795); conditions: Transcreener ADP fluorescence polarization; series mostly up to 50 µM;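 further: recombinant human CLK4 phosphorylating RS repeat peptide at 1 µM ATP; on the % scale 0 is the no-effect control and ±100 the full control effect; nearly all actives have a fitted effect of over 60% in size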
In short: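 FP readout: Orange Transcreener ADP2 tracer (4 nM) plus ADP antibody, read after 30 min at room temperature. Kinase step: 6.25 nM Clk4, 100 uM RS peptide, 1 uM ATP, pH 7.5, 1 h.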

[16] = target: Ubiquitin carboxyl-terminal hydrolase 1 (Homo sapiens) (UniProt O94782); experiment: Inhibitors of USP1/UAF1: Pilot qHTS (AID 504865); conditions: purified USP1/UAF1, Ub-rhodamine cleavage fluorescence; series mostly up to 54.9 µM;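 further: rhodamine fluorescence freed from ubiquitin-rhodamine substrate followed over time; top concentration of the series differs between compounds; on the % scale 0 is the no-effect control and ±100 the full control effect; nearly all actives have a fitted effect of over 35% in size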
In short: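 1nM USP1/UAF1 + cpd, 15 min RT; start w/ Ub-Rho 150nM final; kinetic FL 480/540 nm, 6 reads q60 s. Buffer 50mM HEPES pH 7.8, 0.5mM EDTA, 1mM TCEP, 0.01% Tween-20, 0.1 mg/ml BSA.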

[17] = Primary qHTS for small molecule stabilizers of the endoplasmic reticulum resident proteome: Secreted ER Calcium Modulated Protein (SERCaMP) assay (AID 1508630); conditions: SH-SY5Y GLuc-SERCaMP (Gaussia luciferase released on ER calcium loss) secretion, thapsigargin, luminescence; series mostly up to 38.4 µM; further: on the % scale 0 is the no-effect control and ±100 the full control effect
In short: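 The SH-SY5Y reporter protocol was run at 3 concentrations up to 38.3 uM (primary) or 11 concentrations (follow-up): 16 h compound, 100 nM thapsigargin for 4 h, then extracellular luciferase luminescence.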

[18] = target: Cytochrome P450 2C9 (Homo sapiens) (UniProt P11712); experiment: qHTS Assay for Inhibitors and Substrates of Cytochrome P450 2C9 (AID 883); conditions: recombinant CYP2C9, luciferin-H luminescence, 60 min; series mostly up to 57.1 µM; further: potency means the concentration at half of the fitted maximal effect; nearly all actives have a fitted effect of over 60% in size
In short: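 10nM CYP2C9 + 100uM Luciferin-H (=KM), 25mM KPO4; cpd 10 min 37C; NADPH regen, 60 min 37C; stop/detect with P450 Glo-Buffer 20 min; luminescence. Norm. to 57uM sulphaphenazole as full inhibition.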

Chain of 3',5'-cyclic-AMP phosphodiesterase 4B (Homo sapiens) (Q07343 whole entry, looked up): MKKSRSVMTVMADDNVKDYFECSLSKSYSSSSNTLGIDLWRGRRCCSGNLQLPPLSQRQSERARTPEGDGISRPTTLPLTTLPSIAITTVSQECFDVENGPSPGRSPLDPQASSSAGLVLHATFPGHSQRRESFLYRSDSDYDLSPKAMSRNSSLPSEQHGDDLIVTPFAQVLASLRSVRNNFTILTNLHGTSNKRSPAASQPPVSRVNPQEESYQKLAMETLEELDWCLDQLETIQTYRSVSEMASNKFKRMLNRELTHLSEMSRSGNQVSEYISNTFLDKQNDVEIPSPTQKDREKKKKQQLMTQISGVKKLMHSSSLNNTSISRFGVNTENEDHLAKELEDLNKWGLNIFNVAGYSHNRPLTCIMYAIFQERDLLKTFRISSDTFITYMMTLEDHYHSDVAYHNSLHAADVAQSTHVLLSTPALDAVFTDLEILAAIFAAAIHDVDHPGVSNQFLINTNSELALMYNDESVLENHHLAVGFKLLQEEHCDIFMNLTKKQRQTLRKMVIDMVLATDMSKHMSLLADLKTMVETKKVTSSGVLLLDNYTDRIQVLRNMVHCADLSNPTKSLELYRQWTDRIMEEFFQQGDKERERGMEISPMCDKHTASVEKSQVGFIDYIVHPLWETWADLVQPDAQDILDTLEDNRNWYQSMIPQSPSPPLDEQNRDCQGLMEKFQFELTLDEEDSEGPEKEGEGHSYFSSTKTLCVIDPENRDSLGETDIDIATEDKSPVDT
Chain of Glucocorticoid receptor (Homo sapiens) (P04150 whole entry, looked up, the tested form may be a part): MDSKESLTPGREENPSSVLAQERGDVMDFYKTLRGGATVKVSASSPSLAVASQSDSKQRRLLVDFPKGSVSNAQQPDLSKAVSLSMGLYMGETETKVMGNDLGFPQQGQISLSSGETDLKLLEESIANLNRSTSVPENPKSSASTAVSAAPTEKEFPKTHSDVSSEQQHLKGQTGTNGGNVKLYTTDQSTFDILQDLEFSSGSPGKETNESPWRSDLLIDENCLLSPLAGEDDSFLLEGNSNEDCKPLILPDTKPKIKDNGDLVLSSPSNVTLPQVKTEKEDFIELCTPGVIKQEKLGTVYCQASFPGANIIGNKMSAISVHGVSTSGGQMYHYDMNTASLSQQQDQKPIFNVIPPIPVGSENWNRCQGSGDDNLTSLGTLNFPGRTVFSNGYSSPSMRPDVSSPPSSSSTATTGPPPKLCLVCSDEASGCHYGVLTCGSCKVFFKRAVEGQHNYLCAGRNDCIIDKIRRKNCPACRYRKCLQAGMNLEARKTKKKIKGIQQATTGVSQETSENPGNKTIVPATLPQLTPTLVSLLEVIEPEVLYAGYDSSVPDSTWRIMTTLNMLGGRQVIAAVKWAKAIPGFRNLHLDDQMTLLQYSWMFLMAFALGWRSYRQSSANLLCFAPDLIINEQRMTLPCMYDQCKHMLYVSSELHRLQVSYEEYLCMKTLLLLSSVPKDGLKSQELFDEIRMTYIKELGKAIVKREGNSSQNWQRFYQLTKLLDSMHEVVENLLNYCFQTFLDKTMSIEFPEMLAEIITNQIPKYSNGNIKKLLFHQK
Chain of Cytochrome P450 1A2 (Homo sapiens) (P05177 whole entry, looked up): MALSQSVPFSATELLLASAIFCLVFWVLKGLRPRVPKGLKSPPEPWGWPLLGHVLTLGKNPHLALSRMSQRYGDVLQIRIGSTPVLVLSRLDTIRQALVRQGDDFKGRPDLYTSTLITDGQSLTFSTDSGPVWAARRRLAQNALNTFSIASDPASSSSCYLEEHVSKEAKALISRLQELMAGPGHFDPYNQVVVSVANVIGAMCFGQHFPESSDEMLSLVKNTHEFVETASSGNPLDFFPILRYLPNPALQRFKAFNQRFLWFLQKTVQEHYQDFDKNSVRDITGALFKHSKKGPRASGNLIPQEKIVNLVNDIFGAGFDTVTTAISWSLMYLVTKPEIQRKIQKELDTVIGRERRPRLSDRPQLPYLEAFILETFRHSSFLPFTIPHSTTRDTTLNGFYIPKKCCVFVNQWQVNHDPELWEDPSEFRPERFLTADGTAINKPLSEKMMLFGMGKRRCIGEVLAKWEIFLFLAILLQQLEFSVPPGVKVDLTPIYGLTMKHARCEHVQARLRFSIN
Chain of Dual specificity protein kinase CLK4 (Homo sapiens) (Q9HAZ1 whole entry, looked up): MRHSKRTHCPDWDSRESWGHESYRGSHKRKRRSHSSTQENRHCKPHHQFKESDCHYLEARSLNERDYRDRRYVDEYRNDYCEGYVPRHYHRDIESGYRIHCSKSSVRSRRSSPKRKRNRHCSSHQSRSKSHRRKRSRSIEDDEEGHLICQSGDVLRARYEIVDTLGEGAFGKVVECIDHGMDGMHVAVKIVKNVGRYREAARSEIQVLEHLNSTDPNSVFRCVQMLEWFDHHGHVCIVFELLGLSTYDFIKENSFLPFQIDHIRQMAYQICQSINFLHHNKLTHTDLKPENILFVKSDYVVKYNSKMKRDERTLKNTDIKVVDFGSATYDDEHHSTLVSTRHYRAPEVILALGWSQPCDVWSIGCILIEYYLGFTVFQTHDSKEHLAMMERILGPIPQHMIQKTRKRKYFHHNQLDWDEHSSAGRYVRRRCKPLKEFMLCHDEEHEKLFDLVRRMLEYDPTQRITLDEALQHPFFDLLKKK
Chain of Cytochrome P450 3A4 (Homo sapiens) (P08684 whole entry, looked up): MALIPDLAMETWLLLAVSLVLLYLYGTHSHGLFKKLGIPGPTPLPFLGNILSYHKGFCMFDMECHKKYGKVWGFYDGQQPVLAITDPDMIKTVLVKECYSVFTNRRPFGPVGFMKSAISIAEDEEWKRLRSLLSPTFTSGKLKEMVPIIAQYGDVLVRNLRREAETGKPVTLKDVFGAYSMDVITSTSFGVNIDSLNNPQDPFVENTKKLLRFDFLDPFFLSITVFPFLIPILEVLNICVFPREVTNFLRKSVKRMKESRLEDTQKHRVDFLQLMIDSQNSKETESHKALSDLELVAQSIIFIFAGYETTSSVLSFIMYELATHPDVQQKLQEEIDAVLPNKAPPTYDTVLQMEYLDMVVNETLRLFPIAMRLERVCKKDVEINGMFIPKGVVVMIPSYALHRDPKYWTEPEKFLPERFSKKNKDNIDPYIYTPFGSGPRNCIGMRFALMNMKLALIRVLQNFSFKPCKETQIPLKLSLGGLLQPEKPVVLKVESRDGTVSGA
Chain of Ubiquitin carboxyl-terminal hydrolase 1 (Homo sapiens) (O94782 whole entry, looked up): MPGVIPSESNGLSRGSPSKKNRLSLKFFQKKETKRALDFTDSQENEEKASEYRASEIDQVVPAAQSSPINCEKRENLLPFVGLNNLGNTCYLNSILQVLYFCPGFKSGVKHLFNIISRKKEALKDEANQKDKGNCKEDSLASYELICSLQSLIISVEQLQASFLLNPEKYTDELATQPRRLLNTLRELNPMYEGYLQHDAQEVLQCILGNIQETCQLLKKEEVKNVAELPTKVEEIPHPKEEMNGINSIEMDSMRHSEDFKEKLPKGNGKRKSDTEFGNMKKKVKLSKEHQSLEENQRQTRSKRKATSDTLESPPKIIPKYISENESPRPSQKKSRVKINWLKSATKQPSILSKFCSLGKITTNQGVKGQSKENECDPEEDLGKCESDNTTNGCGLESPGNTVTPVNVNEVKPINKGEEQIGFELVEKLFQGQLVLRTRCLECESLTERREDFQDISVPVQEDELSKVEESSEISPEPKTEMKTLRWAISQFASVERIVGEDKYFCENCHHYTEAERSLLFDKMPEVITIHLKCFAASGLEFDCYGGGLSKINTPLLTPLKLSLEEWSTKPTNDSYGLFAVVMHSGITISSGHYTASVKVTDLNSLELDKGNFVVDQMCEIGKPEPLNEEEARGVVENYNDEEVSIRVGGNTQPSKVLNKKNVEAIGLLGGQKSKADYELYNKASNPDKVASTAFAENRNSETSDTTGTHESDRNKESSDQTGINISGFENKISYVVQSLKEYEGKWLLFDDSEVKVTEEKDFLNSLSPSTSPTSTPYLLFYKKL
Chain of Lysosomal acid glucosylceramidase (Homo sapiens) (P04062 whole entry, looked up): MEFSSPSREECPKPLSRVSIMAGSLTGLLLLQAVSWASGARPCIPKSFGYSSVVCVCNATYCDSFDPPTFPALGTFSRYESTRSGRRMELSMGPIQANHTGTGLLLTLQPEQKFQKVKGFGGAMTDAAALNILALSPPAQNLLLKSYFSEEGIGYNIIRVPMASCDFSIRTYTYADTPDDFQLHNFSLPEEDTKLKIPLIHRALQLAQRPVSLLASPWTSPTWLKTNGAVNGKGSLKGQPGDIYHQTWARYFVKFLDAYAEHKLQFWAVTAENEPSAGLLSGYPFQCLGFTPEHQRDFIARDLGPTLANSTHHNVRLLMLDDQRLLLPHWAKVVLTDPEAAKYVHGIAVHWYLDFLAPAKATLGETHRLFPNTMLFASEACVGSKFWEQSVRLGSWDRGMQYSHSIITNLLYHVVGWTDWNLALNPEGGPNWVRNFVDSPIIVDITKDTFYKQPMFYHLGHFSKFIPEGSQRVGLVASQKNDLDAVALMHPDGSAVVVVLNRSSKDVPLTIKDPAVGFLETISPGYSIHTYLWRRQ
Chain of Cytochrome P450 2C19 (Homo sapiens) (P33261 whole entry, looked up): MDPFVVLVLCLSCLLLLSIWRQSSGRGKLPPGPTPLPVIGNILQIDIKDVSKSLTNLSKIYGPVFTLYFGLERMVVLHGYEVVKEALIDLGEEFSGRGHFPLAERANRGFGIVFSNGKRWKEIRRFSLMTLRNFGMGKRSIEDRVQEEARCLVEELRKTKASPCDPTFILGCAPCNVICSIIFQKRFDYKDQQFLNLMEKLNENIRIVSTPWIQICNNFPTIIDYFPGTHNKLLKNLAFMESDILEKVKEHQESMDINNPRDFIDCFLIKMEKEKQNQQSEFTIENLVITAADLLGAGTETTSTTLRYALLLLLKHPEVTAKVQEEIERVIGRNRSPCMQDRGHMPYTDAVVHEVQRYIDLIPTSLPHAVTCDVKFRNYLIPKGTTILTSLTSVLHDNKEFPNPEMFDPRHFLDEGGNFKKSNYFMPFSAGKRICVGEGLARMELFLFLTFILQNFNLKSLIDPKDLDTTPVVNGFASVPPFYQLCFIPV

Structure (SMILES) | Potency [1] [µM] | activity change, negative = inhibition [2] [%] | Potency [3] | activity change, negative = inhibition [4] [%] | activity, negative = inhibition [5] [%] | Potency [6] [µM] | Potency [7] [µM] | Potency [8] | Potency [9] | Potency [10] | Potency [11] | Potency [12] | Potency [13] | Potency [14] | Potency [15] | Potency [16] | outcome [17] | Potency [18]
Cc1ccccc1-c1cncnc1NCc1cccnc1 | > 11.4 | -2.76 | 15.8 µM (active) | -14.1 | 4.91 | > 46 | > 46 | inactive | inactive | 631 nM (active) | inactive | 398 nM (active) | inactive | inactive | inactive | inactive | inactive | 
Cc1cnc(CNc2ccnc(-c3ccoc3)n2)cn1 | > 11.4 | 16.3 | 12.6 µM (active) | -4.07 | 7.07 | > 46 | > 46 | inactive | inactive |  | inactive |  | inactive | inactive | inactive | inactive | inactive | 
COc1ccc(-n2c(=O)c(-c3cccc(F)c3)nc3cncnc32)cc1 | > 11.4 | -4.56 | 3.98 µM (active) | 7.82 | -17.1 | > 9.22 | > 46 | inactive | inactive |  | inactive |  | inactive | inactive | inactive | inactive | inactive | 
CN(C)C(=O)c1ccc(-c2nccc(NCc3ccccc3)n2)cc1 | > 11.4 | -2.34 | 15.8 µM (active) | 15.6 | -5.63 | > 46 | > 46 | inactive | inactive |  | inactive |  | inactive | inactive | inactive | inactive | inactive | 
COc1ccccc1CCn1c(=O)c(-c2ccc(F)c(F)c2)nc2cncnc21 | > 11.4 | -18.1 | 2 µM (active) | 1.01 | 10.7 | > 9.22 | > 46 | inactive |  | 3160 nM (active) | inactive | 1260 nM (active) | inactive | inactive | inactive | inactive | inactive | 6.31 µM (active)
